Assay outcomes: PubChem BioAssay, National Center for Advancing Translational Sciences (NCATS)
TDP1 cell CPT: qHTS for Inhibitors of human tyrosyl-DNA phosphodiesterase 1 (TDP1): qHTS in cells in presence of CPT. chicken DT40 Tdp1-/-;hTDP1 cells + 20 nM CPT, ATP luminescence, 48 h. Potency, µM (highest dose often 46.2 µM), without a hit: top-dose activity change, negative = growth inhibition, hits mostly inhibitors. actives 12% (n = 420,000); also: potency is read from the fitted curve at half-maximal effect; nearly all actives have a fitted effect of over 55% in size
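Chicken DT40 Tdp1-/- cells complemented with human TDP1, 400 cells/well, exposed to compounds plus 20 nM camptothecin for at least 48 h at 37 C; viability read as ATP content by CellTiter-Glo luminescence.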
HT1080NT lethal: qHTS for induction of synthetic lethality in tumor cells producing 2HG: qHTS for the HT-1080-NT fibrosarcoma cell line; HT-1080-NT fibrosarcoma viability, CellTiter-Glo ATP luminescence, 48 h; actives 1.6% (n = 360,000); Potency, µM (top dose mostly 46.1 µM), for the others: at the highest dose activity, negative = less viability, usual class: cytotoxic;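 also: NT is the 2HG producing partner of a matched IDH1 knockdown line; potency is read from the fitted curve at half-maximal effect; 0% = DMSO-treated cells and -100% = media-only wells without cells; nearly all actives have a fitted effect of over 55% in size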
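Read-out is CellTiter-Glo luminescence after 10 minutes at room temperature, following 48 hours' compound treatment of HT-1080-NT cells (750 cells/well, RPMI, 5% FBS, 37 degrees C).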
ELG1 repair inh: qHTS screen for small molecules that inhibit ELG1-dependent DNA repair in human embryonic kidney (HEK293T) cells expressing luciferase-tagged ELG1 | HEK293T ELG1-luciferase reporter, luminescence, 16 h; DNA damage induced by 5-fluorouridine | Potency, µM (top dose mostly 46.1 µM), inactives show at the top dose activity change, negative = inhibition, hits mostly inhibitors | actives 2.3% (n = 330,000) | AID 504467, 2011; also: potency is read from the fitted curve at half-maximal effect; nearly all actives have a fitted effect of over 55% in size
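5-Fluorouridine DNA damage + compound/DMSO, 2,000 cells/well, 16 h, 37 °C/5% CO2. ONE-Glo, 30 min RT, luminescence. Readout = decrease in reporter signal.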
IL-1B inflam inh: qHTS for Inhibitors of Inflammasome Signaling: IL-1-beta AlphaLISA Primary Screen | THP-1 LPS/ATP IL-1B secretion, AlphaLISA, 16 h; hits give low values | activity change, % at 57.5 µM | actives 4.7% (n = 360,000) | AID 743279, 2014; in the data active = activity change below about -50%; inconclusive = mostly about -30% to -49%
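THP-1 cells pretreated 1 hr with compounds (up to 57.5 uM final), then stimulated with LPS (250 ng/mL final) plus ATP (1.25 mM final); secreted IL-1B measured by AlphaLISA after 16 hr, decreased signal indicating inhibition.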
HT1080 IDH1KD tx: qHTS for induction of synthetic lethality in tumor cells producing 2HG: qHTS for the HT-1080-IDH1KD cell line. HT-1080 IDH1 knockdown viability, ATP luminescence, 48 h. Potency, µM (series often up to 46.1 µM), inactives show at the top dose activity, negative = toxicity, actives largely listed as cytotoxic. actives 2% (n = 360,000). AID 686971, 2013;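 also: potency is read from the fitted curve at half-maximal effect; 0% = DMSO wells and -100% = cell-free medium wells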
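CellTiter-Glo luminescence after 48 h compound exposure at 37 degrees C of IDH1-knockdown HT-1080 cells in 5% FBS RPMI. %Activity scaled between DMSO wells and cell-free media wells, with curves fitted and assigned curve classes.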
DT40 TDP1 no CPT: qHTS for Inhibitors of human tyrosyl-DNA phosphodiesterase 1 (TDP1): qHTS in cells in absence of CPT | DT40 Tdp1-/- hTDP1 cells, no CPT, ATP luminescence, 48 h | Potency, µM (top dose mostly 46.2 µM), for inactives: top-dose activity change, negative = growth inhibition, actives largely listed as inhibitors | actives 15% (n = 420,000) | AID 686978, 2013; also: potency is read from the fitted curve at half-maximal effect; nearly all actives have a fitted effect of over 55% in size
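Chicken DT40 Tdp1-/- cells complemented with human TDP1, screened without camptothecin (DMSO vehicle only), 400 cells/well. Compounds pin-transferred, cells incubated at 37 °C for at least 48 hr. Growth read as ATP-dependent luminescence (CellTiter-Glo, 30 min at RT).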
Numbers without * were called inactive; u = inconclusive; x = no result given; [ ] = remark or other dose. Sampled rows, rich in hits. Any-hit rate of the full collection: about 19%. Unless noted, calls follow the shape of the dose curve; as a rule, active = well fitted curve in the direction sought with a large enough effect; inconclusive = small, poorly fitted or top-dose-only effect, or another doubt; inactive = no such curve, though single readings can be large; an effect the other way counts as inactive or inconclusive. Unless noted, % is scaled to controls: 0 for no effect and ±100 for the full control effect.

SMILES	TDP1 cell CPT	HT1080NT lethal	ELG1 repair inh	IL-1B inflam inh	HT1080 IDH1KD tx	DT40 TDP1 no CPT
COc1ccc2[nH]c(C)c(C(=O)CN3CCc4cc(OC)c(OC)cc4C3)c2c1	16µM*	-29%	u	-2	u	18µM*
COc1ccc(Cl)cc1NC(=O)CN(C)CC(=O)Nc1ccccc1C(F)(F)F	-4%	-18%	u	-4	-9%	-23%
COc1ccc(-c2cc(=O)oc3cc(OC(C)C(=O)NC4CC4)ccc23)cc1 (configuration not stated)	8%	2%	8%	-2	6%	u
C=CCn1c(=O)c(C(=O)OCC)c(O)c2ccccc21	-21%	-5%	8%	-8	-4%	u
Cc1ccc(S(=O)(=O)N2CCCC2C(=O)Nc2nc3c(s2)CCCC3)cc1 (configuration not stated)	u	-1%	-26%	-4	-23%	23µM*
CN1CCN(C2=C(Cl)C(=O)c3ccccc3C2=O)CC1	2.3µM*	u	x	-104*	u	2.6µM*
CCN(CC)S(=O)(=O)c1nnc(NC(=O)COc2cccc(C)c2)s1	-15%	x	x	x	x	-6%
COc1ccccc1NC(=O)CNC(=O)c1ccc(Br)o1	10%	-2%	15%	-1	14%	-10%
CCN(CCCNC(=O)c1cc(Nc2ccc(OC)cc2OC)nc2ccccc12)c1cccc(C)c1	21µM*	x	x	x	x	15µM*
CC(C)(C)NC(=O)C(c1ccc(O)cc1)N(C(=O)Cn1nnc(-c2ccc(F)cc2)n1)c1ccccc1F (configuration not stated)	u	-17%	0%	u	-2%	16µM*
Clc1ccccc1-c1nnc2sc(-c3ccc4c(c3)OCO4)nn12	16µM*	u	0%	-13	u	u
Brc1ccc(-c2nc3ccccn3c2Nc2ccc3c(c2)OCCO3)o1	26µM*	x	x	x	x	u
COc1ccc(-c2c(N)cnc(C(=O)O)c2C)c(OCc2ccccc2)c1OC	u	0%	x	-21	-22%	u
Cc1ccc(Cc2c(-c3cccc(Br)c3)nc3ccc(Br)cn23)cc1	-14%	0%	x	16	4%	-8%
CCNC(=O)C1(C)CCCN1Cc1c(F)cccc1F (configuration not stated)	u	u	x	0	28%	16µM*
O=C(NCC(c1ccc2c(c1)OCO2)N1CCN(c2ccc(F)cc2)CC1)c1cccc([N+](=O)[O-])c1 (configuration not stated)	6.5µM*	x	x	x	x	6.5µM*
O=C(Cc1cccs1)N1CCN(S(=O)(=O)c2ccc(Cl)c(C(F)(F)F)c2)CC1	-29%	-8%	3%	13	-6%	-41%
Cc1ccc(NC(=O)c2c(C)oc3ncnc(N4CCCCC4)c23)cc1Cl	16µM*	x	x	x	x	16µM*
COC(=O)C1=C(C)N(c2ccc(C(=O)OC)cc2)C(=O)C1	u	-6%	-5%	9	0%	u
O=S(=O)(c1ccc(F)cc1)c1nc(-c2ccccc2F)oc1N1CCCCC1	u	-7%	-30%	-11	-12%	u
CCOc1ccccc1NC(=O)c1ccccc1-c1nc(-c2ccccc2OC)no1	16µM*	-13%	18µM*	-4	-15%	9.2µM*
Cc1c(C)n(CC(O)CSc2ccccc2)c2ccccc12 (configuration not stated)	u	-30%	x	u	u	u
CC1(c2ccc3ccccc3c2)NC(=O)N(CC(=O)N2CCN(Cc3ccccc3)CC2)C1=O (configuration not stated)	8.2µM*	5.8µM*	-25%	u	-17%	4.6µM*
CCNC(=S)NNC(=O)c1c(Cl)c(C)nn1C	4%	-2%	11%	1	8%	-21%
CCNC(=O)C12CCC(C)(c3nc4cc(C)c(C)cc4nc31)C2(C)C (configuration not stated)	u	-1%	-4%	43	0%	u
SMILES	TDP1 cell CPT	HT1080NT lethal	ELG1 repair inh	IL-1B inflam inh	HT1080 IDH1KD tx	DT40 TDP1 no CPT
COc1ccc(-c2nsc(NC(=O)C(C)Oc3ccc(Cl)c(C)c3)n2)cc1 (configuration not stated)	23µM*	x	x	x	x	u
COCCN(Cc1cc2cc(C)cc(C)c2nc1Cl)C(=O)Nc1ccccc1	4.6µM*	10µM*	-19%	38	7.1µM*	3.3µM*
CCN1CCCC1CNCc1cc2ccc(SC)cc2nc1-c1cc(OC)ccc1OC (configuration not stated)	-6%[9.04 µM]	x	x	x	x	-7%
CCOC(=O)c1ccc(NC(=O)CCc2nc(-c3ccccc3)no2)cc1	18µM*	-1%	26µM*	-9	-28%	29µM*
CCCN(CCC)Cc1cc(=O)oc2cc(C)cc(C)c12	u	20%	x	3	1%	u
O=C(NCCCl)Nc1ccc(Cl)c([N+](=O)[O-])c1	u	0%	u	-21	0%	u
O=C(C[n+]1cccc2ccccc21)c1ccc([N+](=O)[O-])cc1	21µM*	-2%	21µM*	55	u	u
O=C(Cc1ccc(NS(=O)(=O)c2cccc(C(F)(F)F)c2)cc1)NCCN1CCOCC1	-11%	14%	0%	15	7%	-31%
CCN(CC)c1ccc(C=Nc2ccc(N(C)C)cc2)c(O)c1	u	-18%	u	-21	-8%	16µM*
O=C(Nn1c(-c2ccncc2)nc2ccccc2c1=O)c1ccc([N+](=O)[O-])cc1Cl	-6%	2%	-2%	16	2%	4%
O=C(CSCc1nc2cccnc2n1C1CCCCC1)NCc1cccc(Cl)c1	23µM*	x	x	x	x	10µM*
O=C(NN=Cc1ccccc1O)C(O)c1ccccc1 (configuration not stated)	u	-23%	x	127	u	21µM*
CCOC(=O)c1ccc(NC(=O)CCc2nc(-c3ccccc3Cl)no2)cc1	16µM*	u	-5%	54	u	15µM*
CCc1ccccc1N(C)C(=O)Cn1cnc2sc(C)c(S(=O)(=O)N3CCC(C)CC3)c2c1=O	-20%	x	x	x	x	-2%
Cc1cnc(CNc2ncncc2-c2c(C)noc2C)cn1	3.7µM*	x	x	x	x	2.6µM*
COC(=O)c1c(NC(=O)CCCOc2ccc(C)cc2)sc2c1C(C(=O)OC)CC2 (configuration not stated)	15µM*	x	x	x	x	13µM*
